# Experiments:
# Settings in all cases: concentration: 1 μM, replicates: in singlicate; n = 1
# PKMYT1 = tested on: PKMYT1
# PKN1 = tested on: PKN1
# PKN2 = tested on: PKN2
# PLK1 = tested on: PLK1
# PLK2 = tested on: PLK2
# PLK3 = tested on: PLK3
# PLK4 = tested on: PLK4
# PRKCD = tested on: PRKCD
# PRKCE = tested on: PRKCE
# PRKCH = tested on: PRKCH
# PRKCI = tested on: PRKCI
# PRKCQ = tested on: PRKCQ
# PRKD1 = tested on: PRKD1
# PRKD2 = tested on: PRKD2
# PRKD3 = tested on: PRKD3
# PRKG1 = tested on: PRKG1
# PRKG2 = tested on: PRKG2
# PRKR = tested on: T1, PRKR
# T1 construct: gene EIF2AK2
# PRKX = tested on: PRKX
# PRP4 = tested on: PRP4
# 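Further: KINOMEscan kinase panel screen.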
Structure (SMILES),%Inh (PKMYT1) [%],%Inh (PKN1) [%],%Inh (PKN2) [%],%Inh (PLK1) [%],%Inh (PLK2) [%],%Inh (PLK3) [%],%Inh (PLK4) [%],%Inh (PRKCD) [%],%Inh (PRKCE) [%],%Inh (PRKCH) [%],%Inh (PRKCI) [%],%Inh (PRKCQ) [%],%Inh (PRKD1) [%],%Inh (PRKD2) [%],%Inh (PRKD3) [%],%Inh (PRKG1) [%],%Inh (PRKG2) [%],%Inh (PRKR) [%],%Inh (PRKX) [%],%Inh (PRP4) [%]
COc1cc2c(cc1OC[C@@H](O)CO)ncc1c3ccc(C#N)cc3[nH]c21,0,0,33,0,0,0,9,5,62,0,0,0,0,0,0,0,0,0,0,9
NS(=O)(=O)c1cccc(-c2ccc3ncc(N4CCOCC4)nc3c2)c1 [GSK1535721],1,0,0,0,0,5,15,4,1,8,21,2,0,20,0,0,14,10,0,2
CN1c2ccc(NCc3ccc(F)cc3)cc2-c2c(cnn2C)S1(=O)=O,0,0,0,2,0,0,0,0,23,0,29,12,13,1,0,0,7,0,0,33
Cc1nnc(-c2ccc(C)c(-c3ccc(C(=O)Nc4ccc(NS(C)(=O)=O)cc4)cc3)c2)o1 [GW702865],0,28,15,0,0,7,6,0,0,0,13,0,0,0,17,7,10,8,0,56
Cc1nnc(-c2ccc3ncc(-c4ccc(S(C)=O)cc4)n3c2)o1 (stereo not drawn),3,0,0,0,11,12,0,14,0,0,0,0,0,13,0,0,0,0,19,2
CN(C(=O)c1ccc(-c2cc(-c3c[nH]nc3-c3ccccn3)ccn2)cc1)C1CCOCC1 [GW810083],4,0,0,0,0,0,2,24,4,0,18,0,10,0,0,0,10,0,0,0
O=C(Nc1cccc(-c2nn3ncccc3c2-c2ccnc(Nc3cccc(C(F)(F)F)c3)n2)c1)c1c(F)cccc1F [GSK299495],9,0,0,0,0,2,0,0,14,16,19,49,16,0,14,0,0,0,0,71
CCn1cnc2c(N)ncnc21 [GW345098],5,20,0,0,7,18,27,0,18,9,13,0,9,0,23,13,0,0,0,1
COc1ccc(Nc2nccc(N3CCC(NC(=O)Nc4cc(C)ccc4C)C3)n2)cc1 (stereo not drawn) [GSK1379741],0,0,0,0,0,0,0,0,13,0,7,22,0,0,4,0,0,0,6,22

# Reference: article PMC5540273 (PLoS ONE, 2017)
